# Assay results taken from paper PMC7862700, “An all-to-all approach to the identification of sequence-specific readers for epigenetic DNA modifications on cytosine”.
# Columns and labels:
# Test in all cases: DAPPL (digital affinity profiling via proximity ligation, sequencing); 10 mM Tris-HCl pH 7.5, 50 mM NaCl, 1 mM DTT, 4% glycerol, room temperature, 30 min; GST-TFs on glutathione beads, 16-mer random dsDNA library, 0.1% formaldehyde crosslink after washing; high values mean tight binding
# [1] = target: T1, FEV (Homo sapiens, UniProt Q99581 1-238); conditions: protein: recombinant; tags: N-terminal GST; dsDNA, one strand shown
# T1 sequence: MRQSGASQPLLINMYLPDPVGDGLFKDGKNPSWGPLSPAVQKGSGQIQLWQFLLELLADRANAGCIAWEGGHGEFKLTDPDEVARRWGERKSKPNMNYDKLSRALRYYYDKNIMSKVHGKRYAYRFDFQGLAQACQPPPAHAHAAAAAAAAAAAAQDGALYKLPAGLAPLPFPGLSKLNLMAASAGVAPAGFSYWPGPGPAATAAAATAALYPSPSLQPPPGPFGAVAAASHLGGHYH
# Summary of the method: (§1)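 In yeast, human transcription factors were expressed with a GST fusion, then pulled down on glutathione beads and given DNA barcodes. Pooled with a tag-only sample, they were exposed to 200 nmole of a 16-mer random double-stranded DNA library (Tris/NaCl/DTT/glycerol buffer, room temperature, 30 min), washed, crosslinked with 0.1% formaldehyde, proximity-ligated using BsaI/T4 ligase for 1 h at 37 °C, PCR-amplified and read on an Illumina NextSeq500. Each hexamer's frequency of reads for a factor, divided by the matching frequency for the tag-only sample, gives the binding signal.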
# [2] = target: ETV5 (Homo sapiens, UniProt P41161 1-510); conditions: protein: recombinant; tags: N-terminal GST; dsDNA, one strand shown
# ETV5, sequence (P41161 whole entry): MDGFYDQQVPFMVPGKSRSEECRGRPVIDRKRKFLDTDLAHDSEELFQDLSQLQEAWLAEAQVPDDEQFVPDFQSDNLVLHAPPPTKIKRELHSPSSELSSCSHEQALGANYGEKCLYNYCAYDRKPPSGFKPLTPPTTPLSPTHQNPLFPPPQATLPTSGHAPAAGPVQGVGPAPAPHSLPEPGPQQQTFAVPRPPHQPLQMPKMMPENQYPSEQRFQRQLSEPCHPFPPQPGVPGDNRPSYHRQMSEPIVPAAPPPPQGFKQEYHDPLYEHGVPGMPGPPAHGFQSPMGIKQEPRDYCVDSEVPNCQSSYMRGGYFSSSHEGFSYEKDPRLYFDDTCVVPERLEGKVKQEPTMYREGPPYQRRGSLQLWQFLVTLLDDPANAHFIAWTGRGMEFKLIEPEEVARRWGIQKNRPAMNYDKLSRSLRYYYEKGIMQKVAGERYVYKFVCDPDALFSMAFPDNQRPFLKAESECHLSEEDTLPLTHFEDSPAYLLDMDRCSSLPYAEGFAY
# Summary of the method: as §1
# [3] = target: HSF1 (Homo sapiens, UniProt Q00613 1-529); conditions: protein: recombinant; tags: N-terminal GST; chain copies: 3; dsDNA, one strand shown
# HSF1, sequence (Q00613 whole entry): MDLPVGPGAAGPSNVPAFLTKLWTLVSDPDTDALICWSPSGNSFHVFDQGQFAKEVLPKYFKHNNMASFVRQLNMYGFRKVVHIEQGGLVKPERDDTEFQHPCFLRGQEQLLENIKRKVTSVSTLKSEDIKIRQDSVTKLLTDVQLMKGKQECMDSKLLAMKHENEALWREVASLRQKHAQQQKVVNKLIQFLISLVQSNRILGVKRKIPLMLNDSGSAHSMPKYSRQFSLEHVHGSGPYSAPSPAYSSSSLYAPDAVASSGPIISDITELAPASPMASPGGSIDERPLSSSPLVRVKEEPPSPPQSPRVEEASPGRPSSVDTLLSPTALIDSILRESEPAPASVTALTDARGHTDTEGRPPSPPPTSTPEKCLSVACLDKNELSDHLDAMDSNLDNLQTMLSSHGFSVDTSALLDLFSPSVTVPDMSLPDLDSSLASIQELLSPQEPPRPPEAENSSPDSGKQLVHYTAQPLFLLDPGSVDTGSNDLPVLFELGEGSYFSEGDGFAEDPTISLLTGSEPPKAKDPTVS
# Summary of the method: as §1
# [4] = target: T2, SPIC (Homo sapiens, UniProt Q8N5J4 1-248); conditions: protein: recombinant; tags: N-terminal GST; dsDNA, one strand shown
# T2 sequence: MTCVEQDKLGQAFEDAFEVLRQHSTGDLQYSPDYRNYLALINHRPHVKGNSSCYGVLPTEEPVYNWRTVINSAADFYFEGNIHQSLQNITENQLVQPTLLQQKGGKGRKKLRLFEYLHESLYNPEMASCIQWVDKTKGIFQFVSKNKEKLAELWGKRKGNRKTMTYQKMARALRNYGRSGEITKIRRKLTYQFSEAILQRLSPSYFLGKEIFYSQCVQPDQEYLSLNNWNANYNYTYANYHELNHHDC
# Summary of the method: as §1
# [5] = target: ELF4 (Homo sapiens, UniProt Q99607 1-663); conditions: protein: recombinant; tags: N-terminal GST; dsDNA, one strand shown
# ELF4, sequence (Q99607 whole entry): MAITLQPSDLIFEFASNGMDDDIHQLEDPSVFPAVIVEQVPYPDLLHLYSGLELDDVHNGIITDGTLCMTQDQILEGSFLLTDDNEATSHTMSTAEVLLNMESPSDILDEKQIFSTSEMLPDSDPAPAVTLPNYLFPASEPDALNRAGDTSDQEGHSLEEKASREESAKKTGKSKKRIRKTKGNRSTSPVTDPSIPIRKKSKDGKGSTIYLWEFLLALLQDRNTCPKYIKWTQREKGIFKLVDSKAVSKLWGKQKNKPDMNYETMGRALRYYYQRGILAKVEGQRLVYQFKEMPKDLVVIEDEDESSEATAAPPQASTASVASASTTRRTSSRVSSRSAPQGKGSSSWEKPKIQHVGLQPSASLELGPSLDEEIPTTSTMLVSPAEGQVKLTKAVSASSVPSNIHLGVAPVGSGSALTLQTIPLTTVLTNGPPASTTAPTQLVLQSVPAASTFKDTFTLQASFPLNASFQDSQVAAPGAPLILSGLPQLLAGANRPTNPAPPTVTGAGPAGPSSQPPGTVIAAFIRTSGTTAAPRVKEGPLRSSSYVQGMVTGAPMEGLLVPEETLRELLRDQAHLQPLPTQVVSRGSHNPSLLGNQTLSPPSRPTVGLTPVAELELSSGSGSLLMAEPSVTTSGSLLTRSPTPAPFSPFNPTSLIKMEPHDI
# Summary of the method: as §1
# [6] = target: T3, ELK4 (Homo sapiens, UniProt P28324-2 1-405); conditions: protein: recombinant; tags: N-terminal GST; dsDNA, one strand shown
# T3 sequence: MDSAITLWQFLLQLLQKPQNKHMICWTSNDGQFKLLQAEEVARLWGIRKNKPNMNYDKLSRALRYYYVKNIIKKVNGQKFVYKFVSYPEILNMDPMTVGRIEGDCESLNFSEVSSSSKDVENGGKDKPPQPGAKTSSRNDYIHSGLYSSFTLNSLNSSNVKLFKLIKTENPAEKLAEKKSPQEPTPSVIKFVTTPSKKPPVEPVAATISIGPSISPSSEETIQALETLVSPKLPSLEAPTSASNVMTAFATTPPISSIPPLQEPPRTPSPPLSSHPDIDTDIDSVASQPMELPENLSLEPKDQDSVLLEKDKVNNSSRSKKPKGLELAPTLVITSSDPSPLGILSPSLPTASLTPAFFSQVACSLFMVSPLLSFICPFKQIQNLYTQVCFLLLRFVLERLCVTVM
# Summary of the method: as §1
# [7] = target: T4, ETV2 (Homo sapiens, UniProt O00321 1-342); conditions: protein: recombinant; tags: N-terminal GST; dsDNA, one strand shown
# T4 sequence: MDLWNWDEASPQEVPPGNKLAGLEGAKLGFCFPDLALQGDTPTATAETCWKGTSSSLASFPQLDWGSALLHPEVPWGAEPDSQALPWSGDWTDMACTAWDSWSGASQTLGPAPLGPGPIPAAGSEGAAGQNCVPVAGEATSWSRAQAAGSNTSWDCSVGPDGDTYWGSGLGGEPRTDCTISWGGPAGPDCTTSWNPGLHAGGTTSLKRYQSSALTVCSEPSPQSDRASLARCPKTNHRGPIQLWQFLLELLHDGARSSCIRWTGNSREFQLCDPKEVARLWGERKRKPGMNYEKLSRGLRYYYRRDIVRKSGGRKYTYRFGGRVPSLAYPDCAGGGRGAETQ
# Summary of the method: as §1
# [8] = target: T5, ELF3 (Homo sapiens, UniProt P78545 1-371); conditions: protein: recombinant; tags: N-terminal GST; dsDNA, one strand shown
# T5 sequence: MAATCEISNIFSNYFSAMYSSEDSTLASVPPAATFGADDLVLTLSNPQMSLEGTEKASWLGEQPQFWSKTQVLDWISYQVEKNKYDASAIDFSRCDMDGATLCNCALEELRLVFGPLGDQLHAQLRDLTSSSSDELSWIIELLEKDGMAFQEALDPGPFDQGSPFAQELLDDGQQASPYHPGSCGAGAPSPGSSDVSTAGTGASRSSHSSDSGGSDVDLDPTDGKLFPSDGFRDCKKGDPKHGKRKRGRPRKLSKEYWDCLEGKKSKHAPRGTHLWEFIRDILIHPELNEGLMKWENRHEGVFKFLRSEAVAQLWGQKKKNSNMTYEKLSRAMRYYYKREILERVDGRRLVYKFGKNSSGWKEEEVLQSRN
# Summary of the method: as §1
# [9] = target: ETV1 (Homo sapiens, UniProt P50549 1-477); conditions: protein: recombinant; tags: N-terminal GST; dsDNA, one strand shown
# ETV1, sequence (P50549 whole entry): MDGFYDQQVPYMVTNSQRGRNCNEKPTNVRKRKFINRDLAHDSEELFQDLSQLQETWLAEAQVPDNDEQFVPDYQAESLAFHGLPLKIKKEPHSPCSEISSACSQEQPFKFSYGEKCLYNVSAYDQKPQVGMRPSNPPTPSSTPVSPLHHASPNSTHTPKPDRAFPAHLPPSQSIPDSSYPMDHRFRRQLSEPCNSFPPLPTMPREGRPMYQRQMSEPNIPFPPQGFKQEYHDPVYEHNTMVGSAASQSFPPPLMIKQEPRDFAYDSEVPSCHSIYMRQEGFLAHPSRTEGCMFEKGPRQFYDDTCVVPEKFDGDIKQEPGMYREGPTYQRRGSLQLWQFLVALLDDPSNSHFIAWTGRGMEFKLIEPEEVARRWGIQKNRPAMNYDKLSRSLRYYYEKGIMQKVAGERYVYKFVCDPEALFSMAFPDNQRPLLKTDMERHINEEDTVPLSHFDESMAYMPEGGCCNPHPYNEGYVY
# Summary of the method: as §1
# [10] = target: T6, ERF (Homo sapiens, UniProt P50548 1-548); conditions: protein: recombinant; tags: N-terminal GST; dsDNA, one strand shown
# T6 sequence: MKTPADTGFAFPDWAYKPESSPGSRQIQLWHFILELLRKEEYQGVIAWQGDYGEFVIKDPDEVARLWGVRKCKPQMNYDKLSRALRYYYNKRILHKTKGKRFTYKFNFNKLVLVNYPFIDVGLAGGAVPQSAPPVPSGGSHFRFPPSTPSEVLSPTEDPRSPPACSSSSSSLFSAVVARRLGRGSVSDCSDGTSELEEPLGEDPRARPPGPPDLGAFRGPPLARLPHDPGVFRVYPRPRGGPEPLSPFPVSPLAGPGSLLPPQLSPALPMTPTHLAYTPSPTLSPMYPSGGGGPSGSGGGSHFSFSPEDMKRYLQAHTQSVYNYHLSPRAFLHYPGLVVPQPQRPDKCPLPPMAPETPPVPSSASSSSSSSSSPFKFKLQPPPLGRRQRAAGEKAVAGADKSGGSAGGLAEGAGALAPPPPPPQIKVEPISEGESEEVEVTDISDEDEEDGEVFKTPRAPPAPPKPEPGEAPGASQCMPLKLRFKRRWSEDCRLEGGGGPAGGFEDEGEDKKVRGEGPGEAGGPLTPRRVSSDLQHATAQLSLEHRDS
# Summary of the method: as §1
# [11] = target: T7, ETV3L (Homo sapiens, UniProt Q6ZN32 1-361); conditions: protein: recombinant; tags: N-terminal GST; dsDNA, one strand shown
# T7 sequence: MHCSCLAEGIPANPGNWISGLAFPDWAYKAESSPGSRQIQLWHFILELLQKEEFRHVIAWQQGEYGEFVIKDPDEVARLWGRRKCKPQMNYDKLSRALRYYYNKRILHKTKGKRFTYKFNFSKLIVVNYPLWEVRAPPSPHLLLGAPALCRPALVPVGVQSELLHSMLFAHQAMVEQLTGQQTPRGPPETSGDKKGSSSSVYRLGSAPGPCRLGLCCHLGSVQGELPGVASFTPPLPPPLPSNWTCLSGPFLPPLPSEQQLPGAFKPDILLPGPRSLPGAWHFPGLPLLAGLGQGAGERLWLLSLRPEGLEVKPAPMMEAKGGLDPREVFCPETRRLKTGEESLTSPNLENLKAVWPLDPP
# Summary of the method: as §1
# [12] = target: T8, ETS2 (Homo sapiens, UniProt P15036 1-469); conditions: protein: recombinant; tags: N-terminal GST; dsDNA, one strand shown
# T8 sequence: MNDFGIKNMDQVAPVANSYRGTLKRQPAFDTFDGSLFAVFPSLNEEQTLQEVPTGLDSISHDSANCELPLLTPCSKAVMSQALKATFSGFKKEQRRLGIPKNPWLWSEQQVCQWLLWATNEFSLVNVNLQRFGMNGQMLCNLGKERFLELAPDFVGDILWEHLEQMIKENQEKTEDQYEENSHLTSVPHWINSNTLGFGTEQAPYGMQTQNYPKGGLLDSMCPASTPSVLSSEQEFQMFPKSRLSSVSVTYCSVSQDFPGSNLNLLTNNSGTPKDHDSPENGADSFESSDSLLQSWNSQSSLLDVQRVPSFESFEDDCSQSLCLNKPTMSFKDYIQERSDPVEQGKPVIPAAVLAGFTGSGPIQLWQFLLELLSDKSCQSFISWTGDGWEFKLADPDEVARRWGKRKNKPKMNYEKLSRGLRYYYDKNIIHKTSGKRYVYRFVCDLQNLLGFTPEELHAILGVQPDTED
# Summary of the method: as §1
# [13] = target: T9, SPDEF (Homo sapiens, UniProt O95238 1-335); conditions: protein: recombinant; tags: N-terminal GST; dsDNA, one strand shown
# T9 sequence: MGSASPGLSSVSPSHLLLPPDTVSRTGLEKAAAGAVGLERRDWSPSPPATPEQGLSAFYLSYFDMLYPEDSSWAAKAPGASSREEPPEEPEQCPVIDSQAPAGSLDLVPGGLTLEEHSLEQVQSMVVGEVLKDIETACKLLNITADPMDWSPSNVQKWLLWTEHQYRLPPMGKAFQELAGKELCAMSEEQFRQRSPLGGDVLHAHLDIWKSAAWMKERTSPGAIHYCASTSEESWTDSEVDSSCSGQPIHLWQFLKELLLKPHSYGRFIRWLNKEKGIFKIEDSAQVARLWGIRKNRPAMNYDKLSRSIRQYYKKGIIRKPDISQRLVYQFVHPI
# Summary of the method: as §1
# [14] = target: T10, ETV7 (Homo sapiens, UniProt Q9Y603 1-341); conditions: protein: recombinant; tags: N-terminal GST; dsDNA, one strand shown
# T10 sequence: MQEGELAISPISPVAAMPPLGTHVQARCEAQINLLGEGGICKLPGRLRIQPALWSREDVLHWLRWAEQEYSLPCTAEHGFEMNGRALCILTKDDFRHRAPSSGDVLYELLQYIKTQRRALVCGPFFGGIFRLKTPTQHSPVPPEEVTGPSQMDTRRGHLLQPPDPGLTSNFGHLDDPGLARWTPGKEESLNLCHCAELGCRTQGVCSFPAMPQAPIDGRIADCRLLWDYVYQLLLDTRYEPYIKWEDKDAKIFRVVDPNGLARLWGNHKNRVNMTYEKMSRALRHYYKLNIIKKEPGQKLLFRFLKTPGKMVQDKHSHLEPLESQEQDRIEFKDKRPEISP
# Summary of the method: as §1
# [15] = target: T11, ELF5 (Homo sapiens, UniProt Q9UKW6-2 1-255); conditions: protein: recombinant; tags: N-terminal GST; dsDNA, one strand shown
# T11 sequence: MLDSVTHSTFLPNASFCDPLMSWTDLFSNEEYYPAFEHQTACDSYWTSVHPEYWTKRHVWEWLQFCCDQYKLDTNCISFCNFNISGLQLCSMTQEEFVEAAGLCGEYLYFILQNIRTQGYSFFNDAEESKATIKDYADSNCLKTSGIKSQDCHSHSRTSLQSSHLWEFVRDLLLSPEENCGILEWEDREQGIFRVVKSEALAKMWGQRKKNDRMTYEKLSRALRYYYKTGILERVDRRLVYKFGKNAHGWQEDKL
# Summary of the method: as §1
# [16] = target: T12, ETV3 (Homo sapiens, UniProt P41162-2 1-143); conditions: protein: recombinant; tags: N-terminal GST; dsDNA, one strand shown
# T12 sequence: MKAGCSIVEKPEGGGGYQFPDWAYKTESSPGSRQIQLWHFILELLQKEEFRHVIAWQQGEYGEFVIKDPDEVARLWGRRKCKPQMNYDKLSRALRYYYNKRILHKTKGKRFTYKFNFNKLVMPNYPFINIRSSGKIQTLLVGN
# Summary of the method: as §1
# [17] = target: ETV6 (Homo sapiens, UniProt P41212 1-452); conditions: protein: recombinant; tags: N-terminal GST; dsDNA, one strand shown
# ETV6, sequence (P41212 whole entry): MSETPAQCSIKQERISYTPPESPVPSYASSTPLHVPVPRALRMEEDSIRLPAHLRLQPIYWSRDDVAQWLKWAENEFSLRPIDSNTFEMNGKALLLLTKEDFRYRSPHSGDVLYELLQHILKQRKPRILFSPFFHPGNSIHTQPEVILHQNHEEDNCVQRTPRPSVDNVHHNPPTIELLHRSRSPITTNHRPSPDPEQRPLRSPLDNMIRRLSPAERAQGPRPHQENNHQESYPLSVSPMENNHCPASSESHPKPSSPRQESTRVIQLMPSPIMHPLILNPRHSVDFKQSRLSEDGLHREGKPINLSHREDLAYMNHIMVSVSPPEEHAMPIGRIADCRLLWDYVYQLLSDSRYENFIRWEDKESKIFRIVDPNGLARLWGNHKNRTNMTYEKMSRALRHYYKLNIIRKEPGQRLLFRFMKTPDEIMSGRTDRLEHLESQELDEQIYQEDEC
# Summary of the method: as §1
Sequence,binding signal [1],binding signal [2],binding signal [3],binding signal [4],binding signal [5],binding signal [6],binding signal [7],binding signal [8],binding signal [9],binding signal [10],binding signal [11],binding signal [12],binding signal [13],binding signal [14],binding signal [15],binding signal [16],binding signal [17]
GTTCCG,"1.99 fold enrichment (6-mer frequency, TF over GST control)","1.94 fold enrichment (6-mer frequency, TF over GST control)","1.05 fold enrichment (6-mer frequency, TF over GST control)","2.08 fold enrichment (6-mer frequency, TF over GST control)","1.64 fold enrichment (6-mer frequency, TF over GST control)","1.79 fold enrichment (6-mer frequency, TF over GST control)","1.61 fold enrichment (6-mer frequency, TF over GST control)","1.82 fold enrichment (6-mer frequency, TF over GST control)","2.07 fold enrichment (6-mer frequency, TF over GST control)","1.74 fold enrichment (6-mer frequency, TF over GST control)","1.93 fold enrichment (6-mer frequency, TF over GST control)","1.98 fold enrichment (6-mer frequency, TF over GST control)","2.25 fold enrichment (6-mer frequency, TF over GST control)","1.67 fold enrichment (6-mer frequency, TF over GST control)","2.5 fold enrichment (6-mer frequency, TF over GST control)","2.17 fold enrichment (6-mer frequency, TF over GST control)","1.9 fold enrichment (6-mer frequency, TF over GST control)"
TCTGAC,"1.15 fold enrichment (6-mer frequency, TF over GST control)","1.15 fold enrichment (6-mer frequency, TF over GST control)","1.07 fold enrichment (6-mer frequency, TF over GST control)","1.04 fold enrichment (6-mer frequency, TF over GST control)","1.35 fold enrichment (6-mer frequency, TF over GST control)","1.25 fold enrichment (6-mer frequency, TF over GST control)","1.16 fold enrichment (6-mer frequency, TF over GST control)","1.18 fold enrichment (6-mer frequency, TF over GST control)","1.3 fold enrichment (6-mer frequency, TF over GST control)","1.21 fold enrichment (6-mer frequency, TF over GST control)","1.04 fold enrichment (6-mer frequency, TF over GST control)","1.2 fold enrichment (6-mer frequency, TF over GST control)","1.14 fold enrichment (6-mer frequency, TF over GST control)","1.22 fold enrichment (6-mer frequency, TF over GST control)","1.2 fold enrichment (6-mer frequency, TF over GST control)","1.18 fold enrichment (6-mer frequency, TF over GST control)","1.27 fold enrichment (6-mer frequency, TF over GST control)"
